Holding throughout (assay): DAPPL (digital affinity profiling via proximity ligation, sequencing); 10 mM Tris-HCl pH 7.5, 50 mM NaCl, 1 mM DTT, 4% glycerol, room temperature, 30 min; GST-TFs on glutathione beads, 16-mer random dsDNA library, 0.1% formaldehyde crosslink after washing; high values mean tight binding
Conditions in all cases: protein: recombinant; tags: N-terminal GST; dsDNA, one strand shown

Test [1] concerns the target T1, ELK1 (Homo sapiens, UniProt P19419 1-428).
T1 sequence: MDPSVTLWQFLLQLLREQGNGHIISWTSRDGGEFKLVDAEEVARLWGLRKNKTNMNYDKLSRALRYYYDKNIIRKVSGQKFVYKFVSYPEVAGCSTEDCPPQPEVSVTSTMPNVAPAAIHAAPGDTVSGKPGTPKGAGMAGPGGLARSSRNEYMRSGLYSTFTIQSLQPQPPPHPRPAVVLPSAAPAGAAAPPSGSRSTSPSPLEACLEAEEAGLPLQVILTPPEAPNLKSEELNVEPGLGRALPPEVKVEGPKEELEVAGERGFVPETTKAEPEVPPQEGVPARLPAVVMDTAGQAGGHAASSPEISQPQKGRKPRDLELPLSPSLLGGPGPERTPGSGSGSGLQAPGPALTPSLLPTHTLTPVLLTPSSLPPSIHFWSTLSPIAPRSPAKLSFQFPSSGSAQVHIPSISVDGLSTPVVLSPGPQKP
The method, boiled down:
(§1)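 GST fusions of human transcription factors were expressed in yeast and captured with glutathione beads. Once given DNA barcodes and pooled alongside a tag-only sample, they were incubated for 30 min at room temperature with 200 nmole of a random double-stranded 16-mer DNA library in Tris/NaCl/DTT/glycerol buffer, then washed, crosslinked (0.1% formaldehyde), proximity-ligated, PCR-amplified and sequenced on an Illumina NextSeq500. The binding signal of each hexamer is its read frequency for a factor divided by its frequency for the tag-only sample.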

In test [2] the target is T2, ERG (Homo sapiens, UniProt P11308 1-479).
T2 sequence: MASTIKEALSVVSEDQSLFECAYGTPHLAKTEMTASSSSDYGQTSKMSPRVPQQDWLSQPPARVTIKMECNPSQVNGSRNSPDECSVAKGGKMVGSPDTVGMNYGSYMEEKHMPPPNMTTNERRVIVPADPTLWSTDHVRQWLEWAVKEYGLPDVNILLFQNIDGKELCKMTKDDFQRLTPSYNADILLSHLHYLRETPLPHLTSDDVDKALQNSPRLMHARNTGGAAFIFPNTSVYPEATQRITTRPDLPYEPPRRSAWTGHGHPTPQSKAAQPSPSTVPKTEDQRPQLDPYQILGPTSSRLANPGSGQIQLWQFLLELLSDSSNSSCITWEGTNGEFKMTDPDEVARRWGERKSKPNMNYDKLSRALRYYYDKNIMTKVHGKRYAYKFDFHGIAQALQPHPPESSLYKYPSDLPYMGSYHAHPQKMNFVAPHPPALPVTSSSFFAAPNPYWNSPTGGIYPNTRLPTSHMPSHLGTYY
The gist of the method: as §1

In test [3] the target is ELF1 (Homo sapiens, UniProt P32519 1-619). The gist of the method: as §1
Sequence of ELF1 (P32519 whole entry): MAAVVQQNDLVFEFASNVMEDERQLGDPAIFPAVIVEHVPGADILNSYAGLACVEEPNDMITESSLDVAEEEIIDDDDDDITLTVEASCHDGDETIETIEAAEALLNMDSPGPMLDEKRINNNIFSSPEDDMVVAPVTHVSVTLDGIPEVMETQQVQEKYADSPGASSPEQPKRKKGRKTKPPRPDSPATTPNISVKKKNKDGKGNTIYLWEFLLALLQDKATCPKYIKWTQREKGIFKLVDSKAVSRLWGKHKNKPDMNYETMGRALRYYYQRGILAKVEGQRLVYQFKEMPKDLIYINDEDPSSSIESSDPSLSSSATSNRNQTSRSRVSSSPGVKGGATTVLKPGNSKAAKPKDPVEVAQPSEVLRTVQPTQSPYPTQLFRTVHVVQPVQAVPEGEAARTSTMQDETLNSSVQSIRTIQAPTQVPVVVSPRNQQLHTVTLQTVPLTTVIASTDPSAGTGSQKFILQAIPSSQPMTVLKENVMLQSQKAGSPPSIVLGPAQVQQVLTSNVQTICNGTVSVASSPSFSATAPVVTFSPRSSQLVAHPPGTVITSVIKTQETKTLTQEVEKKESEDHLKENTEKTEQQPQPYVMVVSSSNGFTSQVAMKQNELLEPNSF
The target in test [4] is SPIB (Homo sapiens, UniProt Q01892 1-262). The gist of the method:
as §1

Test [5] has as its target ETV5 (Homo sapiens, UniProt P41161 1-510). The gist of the method:
as §1

Test [6] deals with T3, ELK4 (Homo sapiens, UniProt P28324-2 1-405).
T3 sequence: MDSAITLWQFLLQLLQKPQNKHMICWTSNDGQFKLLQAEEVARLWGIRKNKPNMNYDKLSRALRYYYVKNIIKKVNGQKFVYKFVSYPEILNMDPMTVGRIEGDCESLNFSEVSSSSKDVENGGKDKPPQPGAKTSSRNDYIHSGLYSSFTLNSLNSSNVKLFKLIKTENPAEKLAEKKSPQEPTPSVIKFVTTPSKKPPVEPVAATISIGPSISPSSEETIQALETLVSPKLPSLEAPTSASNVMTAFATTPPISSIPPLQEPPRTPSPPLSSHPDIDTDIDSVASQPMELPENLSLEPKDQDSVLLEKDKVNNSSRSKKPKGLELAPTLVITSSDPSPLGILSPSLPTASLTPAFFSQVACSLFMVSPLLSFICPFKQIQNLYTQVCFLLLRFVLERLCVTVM
The gist of the method:
as §1

Test [7] concerns the target ETV1 (Homo sapiens, UniProt P50549 1-477). The method, boiled down:
as §1

The target in test [8] is T4, ERF (Homo sapiens, UniProt P50548 1-548).
T4 sequence: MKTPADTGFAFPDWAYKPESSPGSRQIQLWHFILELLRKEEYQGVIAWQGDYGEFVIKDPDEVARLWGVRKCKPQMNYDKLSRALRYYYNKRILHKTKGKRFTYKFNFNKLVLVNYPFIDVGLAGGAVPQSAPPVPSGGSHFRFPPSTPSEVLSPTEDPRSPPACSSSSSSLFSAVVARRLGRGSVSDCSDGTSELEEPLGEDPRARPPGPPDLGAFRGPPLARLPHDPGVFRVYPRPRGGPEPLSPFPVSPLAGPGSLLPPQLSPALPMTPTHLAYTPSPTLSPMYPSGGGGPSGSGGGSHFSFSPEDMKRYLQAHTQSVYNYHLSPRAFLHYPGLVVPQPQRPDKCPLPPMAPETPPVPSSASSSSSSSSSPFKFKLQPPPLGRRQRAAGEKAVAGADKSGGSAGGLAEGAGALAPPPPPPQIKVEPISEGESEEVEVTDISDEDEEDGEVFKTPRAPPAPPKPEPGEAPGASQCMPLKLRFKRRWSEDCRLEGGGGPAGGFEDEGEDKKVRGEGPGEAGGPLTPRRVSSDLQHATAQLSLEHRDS
The gist of the method: as §1

Test [9] has as its target T5, ETV3L (Homo sapiens, UniProt Q6ZN32 1-361).
T5 sequence: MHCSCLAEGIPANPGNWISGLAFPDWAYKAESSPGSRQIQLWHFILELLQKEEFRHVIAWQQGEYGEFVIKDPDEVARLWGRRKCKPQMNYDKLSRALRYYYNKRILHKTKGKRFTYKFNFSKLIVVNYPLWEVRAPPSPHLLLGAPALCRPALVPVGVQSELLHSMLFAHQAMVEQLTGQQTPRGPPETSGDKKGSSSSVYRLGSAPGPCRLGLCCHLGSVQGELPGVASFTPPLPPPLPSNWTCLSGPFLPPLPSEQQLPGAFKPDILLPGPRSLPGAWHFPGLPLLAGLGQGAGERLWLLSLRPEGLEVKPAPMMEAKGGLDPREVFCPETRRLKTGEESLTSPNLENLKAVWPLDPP
The gist of the method:
as §1

The target in test [10] is T6, ETV7 (Homo sapiens, UniProt Q9Y603 1-341).
T6 sequence: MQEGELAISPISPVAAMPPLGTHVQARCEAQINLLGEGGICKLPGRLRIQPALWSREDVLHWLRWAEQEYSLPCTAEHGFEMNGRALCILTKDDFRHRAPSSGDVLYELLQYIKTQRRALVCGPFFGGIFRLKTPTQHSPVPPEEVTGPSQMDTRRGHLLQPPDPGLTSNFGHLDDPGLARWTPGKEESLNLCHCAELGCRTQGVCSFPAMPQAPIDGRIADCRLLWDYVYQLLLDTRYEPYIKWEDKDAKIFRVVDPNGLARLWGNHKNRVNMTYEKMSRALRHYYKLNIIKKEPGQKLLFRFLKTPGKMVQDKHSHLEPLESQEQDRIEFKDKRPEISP
The gist of the method:
as §1

Test [11] addresses T7, GABPA (Homo sapiens, UniProt Q06546 1-454).
T7 sequence: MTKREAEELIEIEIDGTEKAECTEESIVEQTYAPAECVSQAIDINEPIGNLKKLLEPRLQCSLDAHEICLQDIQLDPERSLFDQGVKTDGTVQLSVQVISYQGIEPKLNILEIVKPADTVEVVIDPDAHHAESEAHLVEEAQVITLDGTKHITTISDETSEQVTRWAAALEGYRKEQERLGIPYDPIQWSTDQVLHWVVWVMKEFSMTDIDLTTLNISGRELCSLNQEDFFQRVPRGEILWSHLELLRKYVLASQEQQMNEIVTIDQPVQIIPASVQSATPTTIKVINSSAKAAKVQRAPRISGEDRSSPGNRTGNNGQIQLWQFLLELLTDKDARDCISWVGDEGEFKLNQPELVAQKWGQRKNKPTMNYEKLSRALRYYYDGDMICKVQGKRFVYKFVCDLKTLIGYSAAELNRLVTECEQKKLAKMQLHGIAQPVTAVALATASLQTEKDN
The method, boiled down:
as §1

The target in test [12] is T8, FEV (Homo sapiens, UniProt Q99581 1-238).
T8 sequence: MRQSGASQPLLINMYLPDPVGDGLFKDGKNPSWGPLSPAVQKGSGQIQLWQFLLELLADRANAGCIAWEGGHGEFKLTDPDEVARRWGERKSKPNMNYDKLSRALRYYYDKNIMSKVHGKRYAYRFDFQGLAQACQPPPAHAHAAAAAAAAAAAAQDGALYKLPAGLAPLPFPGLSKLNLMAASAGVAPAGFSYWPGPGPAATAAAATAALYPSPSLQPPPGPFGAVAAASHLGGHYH
The method, boiled down: as §1

The target in test [13] is ELF4 (Homo sapiens, UniProt Q99607 1-663). The method, boiled down:
as §1

Test [14] concerns the target T9, ETS2 (Homo sapiens, UniProt P15036 1-469).
T9 sequence: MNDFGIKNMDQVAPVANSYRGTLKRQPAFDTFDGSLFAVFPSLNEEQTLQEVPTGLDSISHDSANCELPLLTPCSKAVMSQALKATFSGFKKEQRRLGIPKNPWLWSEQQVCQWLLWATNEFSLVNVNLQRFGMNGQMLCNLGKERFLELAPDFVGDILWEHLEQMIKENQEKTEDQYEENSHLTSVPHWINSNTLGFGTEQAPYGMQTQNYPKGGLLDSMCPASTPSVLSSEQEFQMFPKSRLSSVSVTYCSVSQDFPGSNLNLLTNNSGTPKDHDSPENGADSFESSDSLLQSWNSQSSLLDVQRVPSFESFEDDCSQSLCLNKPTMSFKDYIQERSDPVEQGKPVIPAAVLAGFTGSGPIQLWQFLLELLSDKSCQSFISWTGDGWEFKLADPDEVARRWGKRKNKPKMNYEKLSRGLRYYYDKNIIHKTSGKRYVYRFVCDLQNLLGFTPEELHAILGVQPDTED
The gist of the method: as §1

Test [15] deals with T10, ETV3 (Homo sapiens, UniProt P41162-2 1-143).
T10 sequence: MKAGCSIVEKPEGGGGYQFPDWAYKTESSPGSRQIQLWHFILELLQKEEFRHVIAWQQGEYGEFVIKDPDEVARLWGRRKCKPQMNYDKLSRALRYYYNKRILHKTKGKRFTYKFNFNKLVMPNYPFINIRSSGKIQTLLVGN
The gist of the method:
as §1

Drawing on PMC7862700, “An all-to-all approach to the identification of sequence-specific readers for epigenetic DNA modifications on cytosine”, this text covers binding signal for two sequences.

Sequence of ETV5 (P41161 whole entry): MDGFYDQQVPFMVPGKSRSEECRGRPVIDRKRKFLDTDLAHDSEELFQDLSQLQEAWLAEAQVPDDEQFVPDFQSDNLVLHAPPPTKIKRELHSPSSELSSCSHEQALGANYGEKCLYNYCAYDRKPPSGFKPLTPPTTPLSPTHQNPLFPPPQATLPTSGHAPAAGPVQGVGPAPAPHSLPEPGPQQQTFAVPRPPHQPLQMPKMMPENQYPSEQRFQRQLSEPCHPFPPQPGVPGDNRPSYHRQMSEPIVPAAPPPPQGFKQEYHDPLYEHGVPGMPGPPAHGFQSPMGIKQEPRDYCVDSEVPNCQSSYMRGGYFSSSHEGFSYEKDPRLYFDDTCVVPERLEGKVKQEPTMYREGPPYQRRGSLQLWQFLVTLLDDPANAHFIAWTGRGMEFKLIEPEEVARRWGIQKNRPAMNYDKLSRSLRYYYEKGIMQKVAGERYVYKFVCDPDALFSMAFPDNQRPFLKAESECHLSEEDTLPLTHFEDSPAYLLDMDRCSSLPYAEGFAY
Sequence of ETV1 (P50549 whole entry): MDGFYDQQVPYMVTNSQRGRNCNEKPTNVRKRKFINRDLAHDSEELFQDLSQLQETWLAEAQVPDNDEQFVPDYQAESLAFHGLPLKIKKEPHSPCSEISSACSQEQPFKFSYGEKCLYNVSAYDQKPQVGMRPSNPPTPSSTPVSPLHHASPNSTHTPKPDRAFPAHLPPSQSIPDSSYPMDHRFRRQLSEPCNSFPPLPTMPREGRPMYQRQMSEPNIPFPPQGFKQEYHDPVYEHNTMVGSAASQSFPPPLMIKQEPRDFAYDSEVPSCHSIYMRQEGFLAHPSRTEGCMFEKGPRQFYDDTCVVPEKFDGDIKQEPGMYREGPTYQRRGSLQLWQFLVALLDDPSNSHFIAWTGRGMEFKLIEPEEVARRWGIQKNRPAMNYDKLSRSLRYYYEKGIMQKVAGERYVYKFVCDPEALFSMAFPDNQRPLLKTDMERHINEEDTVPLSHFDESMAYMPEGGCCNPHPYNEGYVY
Sequence of SPIB (Q01892 whole entry): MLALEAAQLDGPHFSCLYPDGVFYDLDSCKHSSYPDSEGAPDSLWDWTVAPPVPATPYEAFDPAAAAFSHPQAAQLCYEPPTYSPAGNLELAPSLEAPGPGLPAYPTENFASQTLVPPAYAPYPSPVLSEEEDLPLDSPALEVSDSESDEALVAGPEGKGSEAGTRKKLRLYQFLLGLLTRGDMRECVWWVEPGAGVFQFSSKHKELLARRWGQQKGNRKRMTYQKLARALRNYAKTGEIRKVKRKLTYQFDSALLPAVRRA
Sequence of ELF4 (Q99607 whole entry): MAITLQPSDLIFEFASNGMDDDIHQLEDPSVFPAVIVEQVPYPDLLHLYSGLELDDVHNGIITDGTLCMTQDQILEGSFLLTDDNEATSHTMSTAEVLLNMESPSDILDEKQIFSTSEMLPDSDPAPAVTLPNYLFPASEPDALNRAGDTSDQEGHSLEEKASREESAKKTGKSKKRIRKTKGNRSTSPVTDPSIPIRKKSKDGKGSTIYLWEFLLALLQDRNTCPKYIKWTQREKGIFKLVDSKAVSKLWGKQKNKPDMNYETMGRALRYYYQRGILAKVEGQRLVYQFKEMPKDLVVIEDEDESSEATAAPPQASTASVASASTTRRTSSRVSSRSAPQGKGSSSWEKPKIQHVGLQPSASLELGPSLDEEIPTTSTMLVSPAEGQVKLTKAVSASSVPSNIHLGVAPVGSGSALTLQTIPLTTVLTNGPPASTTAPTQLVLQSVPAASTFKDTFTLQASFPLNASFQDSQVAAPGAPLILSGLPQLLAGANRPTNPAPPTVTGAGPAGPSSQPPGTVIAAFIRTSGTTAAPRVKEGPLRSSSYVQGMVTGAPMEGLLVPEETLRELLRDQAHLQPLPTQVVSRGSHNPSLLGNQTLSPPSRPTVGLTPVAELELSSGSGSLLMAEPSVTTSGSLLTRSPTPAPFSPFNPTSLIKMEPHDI

As for GGTGGT, the binding signal in test [1] was 1.03 fold enrichment (6-mer frequency, TF over GST control); in test [2] it was 1.12 fold enrichment (6-mer frequency, TF over GST control); in [3], 1.01 fold enrichment (6-mer frequency, TF over GST control); in test [4] it was 1.02 fold enrichment (6-mer frequency, TF over GST control); in test [5], 1.04 fold enrichment (6-mer frequency, TF over GST control); in [6], 1.08 fold enrichment (6-mer frequency, TF over GST control). Moreover, the binding signal in [7] was 1 fold enrichment (6-mer frequency, TF over GST control); in test [8], 1.07 fold enrichment (6-mer frequency, TF over GST control); in test [9], 1.05 fold enrichment (6-mer frequency, TF over GST control); in test [10], 1 fold enrichment (6-mer frequency, TF over GST control).

AGCGCT: the binding signal was 1.04 fold enrichment (6-mer frequency, TF over GST control) in test [11]; 1.02 fold enrichment (6-mer frequency, TF over GST control) in [2]; 1.05 fold enrichment (6-mer frequency, TF over GST control) in test [3]; 1.09 fold enrichment (6-mer frequency, TF over GST control) in [4]; 1 fold enrichment (6-mer frequency, TF over GST control) in test [12]; 1.01 fold enrichment (6-mer frequency, TF over GST control) in [5]. In addition, the binding signal in test [13] was 1.06 fold enrichment (6-mer frequency, TF over GST control); in [7], 1.02 fold enrichment (6-mer frequency, TF over GST control); in [8], 1.04 fold enrichment (6-mer frequency, TF over GST control); in [9], 1.08 fold enrichment (6-mer frequency, TF over GST control); in [14] it was 1.09 fold enrichment (6-mer frequency, TF over GST control); in test [15], 1.01 fold enrichment (6-mer frequency, TF over GST control).
